Measured values from PubChem BioAssay AID2284372 (EPA ToxCast).
Inconclusive results are not listed. The source made the active and inactive calls. Rule for the calls: active = hit-call score of the fitted dose curve at least 0.9, where 1 is the maximum; inconclusive = response in the unintended direction; inactive = score below 0.9.

Each compound was assayed against Glucocorticoid receptor (Homo sapiens) (UniProt P04150) (assay: ATG_hGR_EcoTox2: Attagene TRANS-FACTORIAL EcoTox-2 HepG2 Assay for human Glucocorticoid Receptor (GR)).
Chain of Glucocorticoid receptor (Homo sapiens) (P04150 whole entry, looked up): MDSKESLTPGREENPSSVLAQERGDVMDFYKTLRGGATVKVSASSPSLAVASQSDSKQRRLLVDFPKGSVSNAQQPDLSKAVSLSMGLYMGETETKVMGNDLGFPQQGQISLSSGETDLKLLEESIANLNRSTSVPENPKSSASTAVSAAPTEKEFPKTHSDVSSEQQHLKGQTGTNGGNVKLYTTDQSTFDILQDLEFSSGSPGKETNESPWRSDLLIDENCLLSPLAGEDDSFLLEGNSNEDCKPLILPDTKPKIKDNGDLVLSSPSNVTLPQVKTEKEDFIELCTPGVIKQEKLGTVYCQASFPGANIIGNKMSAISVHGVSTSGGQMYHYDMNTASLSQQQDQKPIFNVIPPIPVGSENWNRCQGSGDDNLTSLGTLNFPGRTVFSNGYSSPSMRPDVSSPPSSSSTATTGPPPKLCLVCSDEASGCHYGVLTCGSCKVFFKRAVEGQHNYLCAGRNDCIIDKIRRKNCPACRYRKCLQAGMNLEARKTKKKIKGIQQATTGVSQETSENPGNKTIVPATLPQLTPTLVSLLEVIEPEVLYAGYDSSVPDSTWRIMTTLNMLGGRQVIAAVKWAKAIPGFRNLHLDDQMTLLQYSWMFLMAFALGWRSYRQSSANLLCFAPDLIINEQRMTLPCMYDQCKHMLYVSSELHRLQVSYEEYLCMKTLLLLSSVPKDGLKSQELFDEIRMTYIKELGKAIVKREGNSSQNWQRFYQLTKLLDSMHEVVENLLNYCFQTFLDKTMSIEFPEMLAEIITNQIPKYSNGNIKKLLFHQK
Description: ATG_EcoTox2 is a cell-based, multiplexed assay created by modifying the existing Attagene TRANS-FACTORIAL system to include a panel of nuclear receptors from some or all the following species: human (Homo sapiens), african clawed frog (Xenopus laevis), rainbow trout (Oncorhynchus mykiss), japanese medaka (Oryzias latipes), and zebrafish (Danio rerio). The ECOTOX2-FACTORIAL format uses HepG2, a human liver cell line, with measurements taken at 24 hours after chemical dosing in a 24-well plate. ATG_hGR_EcoTox2 is one of 29 assay components calculated in the ATG_EcoTox2 assay. It is designed to make measurements of mRNA induction, a form of inducible reporter, as detected with fluorescence intensity signals by Reverse transcription polymerase chain reaction (RT-PCR) and Capillary electrophoresis technology.The assay endpoint ATG_hGR_EcoTox2 was analyzed in the positive analysis fitting direction relative to DMSO as the negative control and baseline of activity. Using a type of inducible reporter, measures of mRNA for gain-of-signal activity can be used to understand the reporter gene at the transcription factor-level as they relate to the gene for glucocorticoid receptor. Furthermore, this assay endpoint can be referred to as a primary readout, because this assay has produced multiple assay endpoints where this one serves a reporter gene function. To generalize the intended target to other relatable targets, this assay endpoint is annotated to the nuclear receptor intended target family, where the subfamily is steroidal.
Human liver HepG2 cells are transiently transfected with multiple reporter transcription units (MRTUs) in 6-well plates using FuGene 6 reagent (Roche; 3 ml FuGene/1 mg DNA). The MRTU constructs are regulated by a cis-regulating element (promoter). Each RTU expresses a GAL4-UAS that regulates the transcription of a nearby target reporter gene sequence. A major difference between the CIS and TRANS system is that in CIS activities of endogenous TFs are measured, whereas the TRANS assay evaluates changes in activities of exogenous, chimeric NR-Gal4 proteins. […] At the end of 24 hour incubation, total RNA was isolated using TriZol reagent (Invitrogen). The isolated RNA is then reverse-transcribed using oligo(dT) primer and Mo-MLV reverse transcriptase (Invitrogen) with DNAse I (Ambion) treatment for 30 min. The one-tenth of the produced cDNA was amplified by PCR using Taq DNA polymerase (Invitrogen) and two reporter sequence-specific primers. […] The fragments were purified using Qiaquick PCR columns (Qiagen), analyzed on an ABI 3130xL genetic analyzer (Applied Biosystems) with peak positions identified by using a set of X-rhodamine (ROX)-labeled MapMarker1000 molecular weight standards (BioVentures). […]
For `CCCCOCN(C(=O)CCl)c1c(CC)cccc1CC`, the outcome was “inactive”. In the case of `O=P(Oc1ccccc1)(Oc1ccccc1)Oc1ccccc1`, the outcome is reported as “inactive”. With `CC(C)(Oc1ccc(Cl)cc1)C(=O)O` the outcome was “inactive”. In the case of `CC(c1cc2ccccc2s1)N(O)C(N)=O` (centres undefined), the AC50 is reported as 50 µM (active).
